GCN5L2 inh: inhibitors of human GCN5L2 histone acetyltransferase | Q92830 | GCN5L2 HAT assay, ThioGlo1 CoA-SH fluorescence | Potency, µM (titrated, usually from 58.9 µM), for the others: top-dose activity change, negative = inhibition, most hits filed as inhibitors | 390,000 tested, 0.21% active
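ThioGlo1-coupled HAT assay: 20nM GCN5L2, 70uM acetyl-CoA, 75uM H3(1-25) peptide, pH 7.5. Fluorescence read at 340/540nm at start and after 20 min at room temperature.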
DT40 TDP1 no CPT: qHTS for Inhibitors of human tyrosyl-DNA phosphodiesterase 1 (TDP1): qHTS in cells in absence of CPT | DT40 Tdp1-/- hTDP1 cells, no CPT, ATP luminescence, 48 h | Potency, µM (doses to about 46.2 µM), without a hit: at the highest dose activity change, negative = growth inhibition, hits mostly inhibitors | 420,000 tested, 15% active | AID 686978, 2013; note: nearly all actives have a fitted effect of over 55% in size
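Compound effects on proliferation are scored in DT40 Tdp1-/-;hTDP1 cells in the absence of CPT. ATP levels (CellTiter-Glo luminescence) are recorded after a ≥48 hr, 37 °C incubation.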
PLK1 PBD inh: inhibitors of human PLK1 polo-box domain binding. Plk1 PBD binding of FITC phosphopeptide, fluorescence polarization. Potency, µM, without a hit: max response, negative = inhibition, most hits filed as inhibitors. 360,000 tested, 2.8% active. AID 720504; note: series mostly up to about 57 µM; nearly all actives have a fitted effect of over 65% in size
VDR inh: blocks the human vitamin D receptor; Potency, µM, for the others: max response, negative = inhibition, actives largely listed as inhibitors; P11473; AID 504847; 400,000 tested, 0.93% active; VDR-SRC2-3 peptide fluorescence polarization, 2 h
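Two reagent solutions held at 4 deg C in the dark were dispensed, compounds pinned at 23 nl, and the mixture incubated 2 h at room temperature. Read-out: fluorescence polarization of VDR–SRC2-3 peptide binding.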
TDP1 block: TDP1 (human) enzyme inhibition. recombinant TDP1, AlphaScreen DNA substrate cleavage. Potency, µM (highest dose often 130 µM), without a hit: at the highest dose activity change, negative = inhibition, hits mostly inhibitors. 350,000 tested, 0.28% active; note: nearly all actives have a fitted effect of over 40% in size
Target sequence (Q9NUW8 whole entry, looked up): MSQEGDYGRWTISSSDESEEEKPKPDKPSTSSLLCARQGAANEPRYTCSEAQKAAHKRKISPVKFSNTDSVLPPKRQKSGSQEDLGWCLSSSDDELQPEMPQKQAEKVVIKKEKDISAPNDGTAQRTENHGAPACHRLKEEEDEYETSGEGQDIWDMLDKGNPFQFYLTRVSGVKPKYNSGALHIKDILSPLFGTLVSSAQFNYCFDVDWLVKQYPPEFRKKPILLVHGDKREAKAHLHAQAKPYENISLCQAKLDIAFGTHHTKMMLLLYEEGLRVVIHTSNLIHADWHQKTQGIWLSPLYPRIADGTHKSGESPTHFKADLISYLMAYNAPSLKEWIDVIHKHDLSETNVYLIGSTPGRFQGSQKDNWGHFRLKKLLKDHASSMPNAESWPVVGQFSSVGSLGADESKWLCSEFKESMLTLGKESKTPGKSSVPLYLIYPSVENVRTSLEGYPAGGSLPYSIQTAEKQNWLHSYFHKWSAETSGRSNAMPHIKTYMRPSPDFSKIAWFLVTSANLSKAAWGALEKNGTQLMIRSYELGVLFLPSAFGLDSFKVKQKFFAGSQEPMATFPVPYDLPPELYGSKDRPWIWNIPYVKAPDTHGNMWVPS
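Compounds were preincubated with Tdp1 (1 nM final) for 15 min at room temperature before substrate (15 nM final) started a 5 min reaction; beads (10 ug/ml final) were then added for 10 min before AlphaScreen detection.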
DT40 TDP1 CPT: DT40-hTDP1 cell growth loss with CPT; chicken DT40 Tdp1-/-;hTDP1 cells + 20 nM CPT, ATP luminescence, 48 h; Potency, µM (titrated, usually from 46.2 µM), for inactives: at the top dose activity change, negative = growth inhibition, actives largely listed as inhibitors; 420,000 tested, 12% active; AID 686979; note: nearly all actives have a fitted effect of over 55% in size
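Cell growth measured by CellTiter-Glo luminescence after a minimum 48 h, 37 C compound exposure with 20 nM CPT in Tdp1-knockout DT40 cells stably expressing hTDP1, seeded 400/well; qHTS titration format.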
* marks the source's active call; other numbers are inactive results. In the library only some 18% were active in any assay of this set; here they are far more common. Calls come from the whole dose curve; as a rule, active = well fitted curve in the direction sought with a large enough effect; inconclusive = small, poorly fitted or top-dose-only effect, or another doubt; inactive = no such curve, though single readings can be large; an effect the other way counts as inactive or inconclusive. % is set by controls: 0 for no effect and ±100 for the full control effect; potency is the fitted concentration of half-maximal effect.

How did COc1ccc(-c2nc(CN3CCC(C(=O)NCCCOC(C)C)CC3)c(C)o2)cc1OC do in these assays?
GCN5L2 inh: -2.2%; DT40 TDP1 no CPT: -15.2%; VDR inh: -4.6%; TDP1 block: 3.5%; DT40 TDP1 CPT: -1.8%

Results for N=c1oc2ccc(Br)cc2cc1C(=O)NCc1ccc(F)cc1 ?
GCN5L2 inh: -16.8%; DT40 TDP1 no CPT: 8.2µM*; PLK1 PBD inh: -4.6%; VDR inh: -4.3%; TDP1 block: 2.7%; DT40 TDP1 CPT: inconclusive

How did CC(C)CN1CCC2(CC1)CCN(C(=O)c1cnccn1)CC2 do in these assays?
GCN5L2 inh: -0.3%; DT40 TDP1 no CPT: -3.9%; VDR inh: 1.2%; DT40 TDP1 CPT: 9.4%

Results for COc1cc(C(=O)Oc2cccc(C=O)c2)cc(OC)c1OC ?
GCN5L2 inh: -6.7%; DT40 TDP1 no CPT: inconclusive; PLK1 PBD inh: -1.6%; VDR inh: 3.1%; TDP1 block: -2.0%; DT40 TDP1 CPT: 25.9µM*

Results for CCc1ccc2[nH]c(=O)c(CN(Cc3nnnn3C3CCCC3)C3CCCCC3)cc2c1 ?
GCN5L2 inh: -7.1%; DT40 TDP1 no CPT: inconclusive; PLK1 PBD inh: -12.7%; VDR inh: 1.5%; TDP1 block: 2.1%; DT40 TDP1 CPT: inconclusive

What do the screens show for `CCOC(=O)c1cc(-c2ccccc2)n(-c2cccc(C(=O)Nc3cccc(C)c3)c2)c1C`?
GCN5L2 inh: -9.4%; DT40 TDP1 no CPT: 23.1µM*; VDR inh: 11.8%; TDP1 block: 8.5%; DT40 TDP1 CPT: inconclusive

How did COc1cc(/C=C/C(=O)OCC(=O)Nc2ccc(C)c(S(=O)(=O)N3CCCCC3)c2)ccc1O do in these assays?
GCN5L2 inh: -8.3%; DT40 TDP1 no CPT: 25.9µM*; PLK1 PBD inh: 7.52µM*; VDR inh: inconclusive; TDP1 block: -1.1%; DT40 TDP1 CPT: inconclusive

What do the screens show for `COc1ccc2c(CC(=O)OCC(=O)N(C)c3c(N)n(Cc4ccccc4)c(=O)[nH]c3=O)coc2c1`?
DT40 TDP1 no CPT: inconclusive; PLK1 PBD inh: 0.7%; VDR inh: 5.1%; DT40 TDP1 CPT: 0.9%

How did CN1CCN(c2ccc(S(=O)(=O)N3CCCCC3)cc2NC(=O)c2ccc3ccccc3c2)CC1 do in these assays?
GCN5L2 inh: -9.4%; DT40 TDP1 no CPT: inconclusive; PLK1 PBD inh: -2.8%; VDR inh: -7.6%; TDP1 block: -5.5%; DT40 TDP1 CPT: inconclusive

Results for COc1ccc(NC(=O)N2CCCC3(CCN(C(=O)c4cnccn4)CC3)C2)cc1 ?
GCN5L2 inh: 5.7%; DT40 TDP1 no CPT: -10.6%; VDR inh: -0.5%; DT40 TDP1 CPT: 2.5%

What do the screens show for `CC(=O)N1CCC[C@@]2(CCN(C(c3ccccc3)c3ccccc3)C2)C1`?
GCN5L2 inh: 3.5%; DT40 TDP1 no CPT: -6.9%; VDR inh: -18.2%; DT40 TDP1 CPT: 10.9%

How did COc1ccc(CN2CCN(Cc3cccc(Oc4ccccc4)c3)CC2)c(OC)c1OC do in these assays?
GCN5L2 inh: inconclusive; DT40 TDP1 no CPT: inconclusive; PLK1 PBD inh: 2.0%; VDR inh: -15.8%; DT40 TDP1 CPT: inconclusive

Results for Cc1ccc(NC(=O)Cn2cc(S(=O)(=O)N3CCC(C)CC3)c3ccccc3c2=O)c(Br)c1 ?
GCN5L2 inh: -11.8%; DT40 TDP1 no CPT: -22.8%; VDR inh: 3.7%; TDP1 block: 0.0%; DT40 TDP1 CPT: -22.3%

Screening data (PubChem)
